# From PubChem
# Apoferritin bind: qHTS Assay for Identification of Novel General Anesthetics | Potency, µM (titrated, usually from 77.5 µM), inactives show at the top dose activity change, negative = displacement, actives largely listed as inhibitors | Ferritin light chain (Equus caballus), P02791 | AID 485281, 2010 | apoferritin/1-aminoanthracene competitive binding, fluorescence | 350,000 compounds, 0.074% hits; also: % is scaled to controls: 0 for no effect and ±100 for the full control effect; nearly all actives have a fitted effect of over 20% in size
# Target sequence (P02791 2-175 limits assumed): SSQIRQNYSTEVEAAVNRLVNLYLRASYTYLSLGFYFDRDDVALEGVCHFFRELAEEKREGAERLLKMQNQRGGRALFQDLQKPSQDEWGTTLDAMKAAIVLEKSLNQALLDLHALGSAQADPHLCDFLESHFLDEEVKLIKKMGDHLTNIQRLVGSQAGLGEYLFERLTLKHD
#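 10 uM apoferritin + 50% sat. 1-AMA, PBS; cpd 10 min RT; Ex380/Em535 endpoint; normalized to free probe vs complex; 4-param Hill fit; propofol titration as pos. ctrl.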
# ATXN2 expr inh: Primary qHTS for Inhibitors of ATXN expression. HEK-293 ATXN2-luciferase reporter, luminescence, 24 h. Potency, µM (series often up to 57 µM), for the others: top-dose activity change, negative = inhibition, actives largely listed as inhibitors. 360,000 compounds, 0.72% hits. AID 1745845, 2022; also: % is scaled to controls: 0 for no effect and ±100 for the full control effect; nearly all actives have a fitted effect of over 55% in size
#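 ATXN2-luciferase reporter cells (luciferase flanked by upstream and downstream ATXN2 gene portions) were treated 24 h at 37 °C with compounds at up to 57 uM. SteadyGlo luminescence gave expression; GF-AFC fluorescence gave viability.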
# S2 tox: Viability Counterscreen for Primary qHTS for Inhibitors of ATXN expression; S2 cells (HEK-293 line with an ATXN2-luciferase reporter) viability, CellTiter-Fluor protease fluorescence, 24 h; Potency, µM (titrated, usually from 56.7 µM), actives largely listed as cytotoxic; 400,000 compounds, 0.49% hits; AID 651635, 2014; also: nearly all actives have a fitted effect of over 40% in size
# HepG2 tox: qHTS for Inhibitors of TGF-b: Cytotox Counterscreen. Potency, µM (series often up to 46.1 µM), for inactives: at the top dose activity change, negative = cytotoxicity, actives largely listed as cytotoxic. 410,000 compounds, 0.76% hits. HepG2 CAGA-GFP viability, ATP luminescence, 18 h
#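 CellTiter-Glo luminescence gave cytotoxicity after 18 hours at 37 degrees C. The cells were HepG2 CAGA-GFP in 1% FBS DMEM, stimulated with 500 pg/mL TGF-beta after compound addition. %Activity was normalised to no-cell wells (complete cell-killing) and DMSO (no toxicity), and curves were fitted and classified.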
# TGFb inhibitor: qHTS for Inhibitors of TGF-b; HepG2 CAGA-GFP TGF-b/SMAD3 reporter, GFP fluorescence, 18 h; TGF-beta stimulated, 500 pg/mL final; Potency, µM (series often up to 46.1 µM), inactives show at the highest dose activity, negative = inhibition, usual class: inhibitors; 410,000 compounds, 1.2% hits; also: % is scaled to controls: 0 for no effect and ±100 for the full control effect; nearly all actives have a fitted effect of over 65% in size
#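 Cell-based qHTS in HEPG2 carrying a CAGA-GFP Smad reporter; compounds added before 500 pg/mL final TGF-beta, 18 h incubation at 37 degrees C, GFP fluorescence quantified per cell by imaging cytometry.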
# An asterisk follows results filed as active; i = inactive; ? = inconclusive; nt = no result shown; [ ] = dose if it differs, or a comment. Most compounds without a hit are left out; they make up all but 2.4% or so of the library. Calls follow the shape of the dose curve; as a rule, active = well fitted curve in the direction sought with a large enough effect; inconclusive = small, poorly fitted or top-dose-only effect, or another doubt; inactive = no such curve, though single readings can be large; an effect the other way counts as inactive or inconclusive. Potency is read from the fitted curve at half-maximal effect.
SMILES,Apoferritin bind,ATXN2 expr inh,S2 tox,HepG2 tox,TGFb inhibitor
CCc1ccc(N2C(=O)NC(=O)/C(=C\C=C\c3ccco3)C2=O)cc1,-15%,nt,10µM*,-33%,?
CCN1CCN(C(=O)Cc2c(C)n(C(=O)c3ccc(Cl)cc3)c3ccc(OC)cc23)CC1,-19%,-13%,?,-22%,-17%
C[C@]12CC[C@@H]3c4ccc(OC(=O)N(CCCl)CCCl)cc4CC[C@H]3[C@@H]1CC[C@@H]2OP(=O)(O)O,nt,13%,?,nt,nt
Cc1ccc(C)c(S(=O)(=O)Nc2ccc3c(c2)CCCN3C(=O)c2cccs2)c1,-7%,?,nt,-20%,11µM*
Cc1nc2ccccc2c(=O)n1-c1nccs1,nt,28%,i,22%,18%
Cc1cc(C)cc(N2C(=O)NC(=O)/C(=C\C=C\c3ccco3)C2=O)c1,-8%,?,?,-6%,?
N#Cc1cc2c(nc1SCC(=O)Nc1ccc(F)c(Cl)c1)C1CCN2CC1,-4%,49%,i,-3%,0%
CCOC(=O)[C@]12Cc3c(cc(OC)c(OC)c3OC)[C@H]1N(C(C)C)C(=O)c1cc(OC)ccc12,nt,18µM*,14µM*,nt,nt
CSCCC(c1nnnn1-c1ccc2c(c1)OCCO2)N1CCC(n2c(=O)[nH]c3ccccc32)CC1 (stereo unspecified),nt,?,?,-11%,?
COC(=O)[C@@H]1C[C@@]2(O)[C@@H](O)[C@@H](O)[C@@H](O)C[C@H]2N1Cc1cccnc1,-7%,nt,nt,nt,nt
Cc1cccc(NC(=O)Cn2c(=O)oc3cc(S(=O)(=O)NCc4ccccc4)ccc32)c1,-5%,-3%,i,-31%,-35%
BrCC1C[n+]2c(SCc3ccccc3)nc3sc4c(c3c2O1)CCCC4 (stereo unspecified),-7%,33%,i,-31%,17%
CC(C)=CCC[C@](C)(O)C1CC[C@]2(C)[C@@H]1CC[C@@H]1[C@@]3(C)CCC(=O)C(C)(C)[C@@H]3CC[C@]12C (stereo partly specified),39%,nt,nt,nt,nt
CCCCCCCCCC(CC)c1ccc(S(=O)(=O)O)cc1 (stereo unspecified),nt,13%[116 µM],32µM*,nt,nt
C/C(=N\NC(N)=S)C12CC3CC(CC(C3)C1)C2,8.9µM*,?,16µM*,-7%,11µM*
CCOc1ccc(S(=O)(=O)NCCc2sc3nc(-c4ccc(C)cc4)nn3c2C)cc1,40%,nt,nt,0%,14µM*
O=c1[nH]c2ccccc2n1C1CCN(C(c2cc3ccccc3o2)c2nnnn2Cc2ccccc2)CC1 (stereo unspecified),nt,20µM*,nt,6%,?
CC(C)(C)NCC(O)c1cc(Cl)c(N)c(Cl)c1 (stereo unspecified),-4%,-9%,?,-11%,5%
CCNC(=O)C[C@@H]1N=C(c2ccc(Cl)cc2)c2cc(OC)ccc2-n2c(C)nnc21,nt,63%,nt,nt,nt
CC(=O)O[C@@H]1[C@@H](O)C2OC3C=C(C)C(=O)[C@@H](O)[C@]3(CO)C1(C)C21CO1 (stereo partly specified),4%,nt,nt,nt,nt
Clc1ccc(Cl)cc1,5%,nt,nt,nt,nt
O=Cc1cn(Cc2ccc(F)cc2)c2ccccc12,-16%,14µM*,i,-43%,0.71µM*
Cc1ccc(N2C(=O)NC(=O)/C(=C/C=C/c3ccco3)C2=O)cc1,-1%,?,?,-31%,11µM*
NCC(CS(=O)(=O)O)c1ccc(Cl)cc1 (stereo unspecified),-9%,nt,nt,nt,nt
CCOC(=O)[C@]12Cc3ccccc3[C@H]1N(Cc1ccccc1)C(=O)c1cc(OC)ccc12,nt,2%,?,nt,nt
SMILES,Apoferritin bind,ATXN2 expr inh,S2 tox,HepG2 tox,TGFb inhibitor
CNNC,-9%,nt,nt,nt,nt
S=C(NCCc1ccccc1)N1Cc2cc(-c3ccccc3)ccc2-n2nncc2C1,nt,-26%,?,-1%,?
Oc1ccc(-c2cccnc2)cc1CNC1CN2CCC1CC2 (stereo unspecified),nt,nt,i,nt,nt
CCOC(=O)[C@]12Cc3cc(OC)ccc3[C@H]1N(C(C)C)C(=O)c1cc(OC)ccc12,nt,?,14µM*,nt,nt
CC(C)c1ccc(N2C(=O)NC(=O)/C(=C/C=C/c3ccco3)C2=O)cc1,-14%,28µM*,nt,16%,?
C[C@@]12CCC(=O)C=C1C=C[C@H]1[C@H]3CC[C@](O)(CCC(=O)O)[C@]3(C)CC[C@@H]12,2%[29.3 µM],nt,nt,nt,nt
CCOC(=O)[C@]12Cc3cc4ccccc4cc3[C@H]1N(Cc1ccccc1)C(=O)c1cc(OC)ccc12,nt,20µM*,32µM*,nt,nt
Cc1c(CCNS(=O)(=O)c2ccccc2)sc2nc(-c3ccc(Cl)cc3)nn12,34%,nt,nt,-20%,13µM*
COc1cccc(NC(=O)CSC2=Nc3ccccc3C3=NC(CCC(=O)NCCc4ccccc4)C(=O)N23)c1 (stereo unspecified),?,nt,nt,-27%,-23%
CC(O)C(C)OC(=O)[C@@H]1C[C@@H]2c3cccc4c3c(cn4C(C)C)C[C@H]2N(C)C1 (stereo partly specified),-7%,nt,nt,nt,nt
CC(=NCCCN1CCOCC1)c1c(O)n(Cc2ccccc2)c(=O)[nH]c1=O,-20%,7%,i,-3%,-11%
COc1cccc(C(c2nnnn2Cc2ccccc2)N2CCC(n3c(=O)[nH]c4ccccc43)CC2)c1OC (stereo unspecified),nt,?,?,-51%,?
Cc1ccc(C[N+](C)(C)C)o1,5%,nt,nt,nt,nt
ClCCN(CCCl)c1ccc(-n2cnc3c(Cl)ncnc32)cc1,nt,16µM*,nt,2%,4%
C[C@]12CCC3C(CC[C@H]4C[C@H](O)CC[C@]34C)C1C[C@@H](O)[C@H]2O (stereo partly specified),nt,-16%,i,14µM*,-6%
N#CSCC(=O)N1c2ccccc2CCc2ccccc21,-5%,?,?,-22%,25µM*
O=c1[nH]c2ccccc2n1C1CCN(C(CCc2ccccc2)c2nnnn2C2CCCC2)CC1 (stereo unspecified),nt,25µM*,?,-30%,?
CC1(C)N([O])C(c2ccc(C(=O)O)cc2)=[N+]([O-])C1(C)C,nt,nt,nt,4%,2%
CCOC(=O)c1ncn2c1CN(C)C(=O)c1cc(N=[N+]=[N-])ccc1-2,-3%,nt,nt,nt,nt
CC[C@@]1(O)C(=O)OCc2c1cc1n(c2=O)Cc2cc3cc(O)ccc3nc2-1,514%,0.038µM*,nt,nt,nt
CCOC(=O)[C@]12Cc3cc(Cl)ccc3[C@H]1N(C(C)C)C(=O)c1ccccc12,nt,5.6µM*,6.3µM*,nt,nt
Cc1ccc(Cn2cc(C=O)c3ccccc32)cc1,?,?,?,-38%,0.35µM*
Cc1cccc(N2C(=O)NC(=O)/C(=C\c3cc(C)n(-c4sc5c(c4C#N)CCCC5)c3C)C2=O)c1C,-18%,-31%,i,13µM*,7.1µM*
